PubChem BioAssay (NCI)
This is part of a sample that, as a whole, favours compounds with a hit. Of some 83,000 tested, about 20% had one in any assay.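 Plates (96-well) were seeded with cells, treated with compound at one concentration, and incubated for 48 hours before percent growth was determined.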 The source made the active and inactive calls.

Test system: U251 CNS
Test: NCI-60 one-dose screen, 48 h (100 = growth as untreated, 0 = no growth, -100 = all killed)
Settings: 10 µM unless noted
Description: Growth inhibition of the U251 human tumor cell line is measured as a screen for anti-cancer activity. Cells are grown in 96 well plates and exposed to the test compound for 48 hours. Compounds are tested at a single concentration, which is 10^-5 M for most compounds. The reported endpoint is percent growth (GI% or GIPRCNT), where numbers from 0 - 100% represent growth inhibition, and numbers from -100% - 0 represent cell death. For example, a value of 40 represents 60% growth inhibition. A value of 0 means no net growth occurred over the course of the experiment. A value of -40 indicates 40% of cells at the beginning of the experiment died by the end of the experiment. A value of -100 means all cells are dead at the end of the experiment.
NCI-60 Human Tumor Cell Lines Screen was performed using the standard one-dose NCI protocol, which is described in more detail at https://dtp.cancer.gov/discovery_development/nci-60/default.htm.
Compounds with GIPRCNT values below 10 were considered active. Activity score was based on GIPRCNT using the following formula: […]
Score is 0 for GIPRCNT values of 100 or above, 50 for GIPRCNT values of 0, and 100 for GIPRCNT values of -100.

Compound | growth
Cc1ccccc1NC(=O)N/C(N)=N/c1nc(C)c(C)s1 | 21.3% (inactive)
COc1cccc(C(=O)NCCCNc2cc(-c3cn(-c4ccccc4)nc3-c3cccc(OC)c3)ccn2)c1 | 39.7% (inactive)
CC(=O)c1ccc(NCC(=O)Nc2ccccn2)cc1 | 102% (inactive)
CC/C=C1/C(=O)C=C[C@@H]1C/C=C\CCCC(=O)O | 64.9% (inactive)
COc1ccc(C(=NN=C(N)N)c2ccc(OC)cc2)cc1 | 39.4% (inactive)
COc1ccc2c(c1)O/C(=C\c1cccc(OCC(=O)Nc3nc4ccccc4s3)c1)C2=O | 70.5% (inactive)
O=S(=O)(Nc1cccc(Cl)c1)c1ccc(-c2cnc(C3CC3)o2)cc1 | 22.9% (inactive)
COc1cccc(-c2nn(-c3ccccc3)cc2-c2ccnc(NCCNC(=O)Nc3ccccc3)c2)c1 | 36.8% (inactive)
COc1ccc(C(=O)/C=C/c2c(C(F)(F)F)nc3sccn23)cc1OC | 15.1% (inactive)
CC1=CN2C(=O)C3C4=C(CCCC4)SC3N=C2CN1c1c(C)cccc1C (stereo not given) | 65% (inactive)
C[C@H]1[C@H]2[C@H]3CC[C@@H]4[C@@]5(C)C/C(=C/c6ccco6)C(=O)C(C)(C)[C@@H]5CC[C@@]4(C)[C@]3(C)CC[C@]23CO[C@]1(C)[C@@H](C(=O)/C=C\c1ccco1)C3 | 83.4% (inactive)
c1ccc2cc3nc4cc5ccccc5cc4nc3cc2c1 | 101% (inactive)
COC(=O)[C@]12CC[C@@H](C)[C@H](C)[C@@H]1C1=CC[C@@H]3[C@@]4(C)C(C=O)=C[C@@](C)(COC(C)=O)C4=CC[C@@]3(C)[C@]1(C)CC2 | -25.8% (active)
COc1ccc(-c2nc(SC(C)C)nc(NNC(N)=S)c2C#N)cc1 | 52.8% (inactive)
NCCCNc1nc2ccccc2c2c(=O)c3cccc(Cl)c3sc12 | -51.7% (active)
NC(=S)N/N=C/Cc1ccccc1 | 98.4% (inactive)
CC1SC(c2ccc(OCc3ccccc3)cc2)N(NC(=O)C(O)(c2ccccc2)c2ccccc2)C1=O (stereo not given) | 66% (inactive)
COc1cc(N=Nc2ccc(N)cc2)c(OC)cc1N=Nc1ccccc1.[Cl][Zn][Cl] | 104% (inactive)
Cc1ccc(Cl)cc1NC(=O)c1cc2ccccc2cc1O | 2.92% (active)
NC(N)=NN=C(c1ccccc1)c1ccccc1 | 32.1% (inactive)

Compound | growth
CCOP(=O)(OCC)C1CP(=O)(c2ccccc2)CC(C)=C1Cl (stereo not given) | 96.9% (inactive)
COc1ccc2nc(NNC(=O)c3cnccn3)c3cccn3c2c1 | 0.414% (active)
COc1cccc(-c2nc3sccn3c2-c2ccnc(NCCNS(=O)(=O)c3cccc(Cl)c3)c2)c1 | 58.8% (inactive)
N#Cc1c(-c2ccccc2)cc(-c2ccc(Nc3nc(Nc4ccc(F)cc4)nc(Nc4ccc(F)cc4)n3)cc2)nc1N | 92% (inactive)
Cc1ccc(N2CCN(C(=S)c3cccs3)CC2)cc1 | 96.3% (inactive)
CC1CC(C(C)(C)C)C(=O)C(C(C)(C)C)C1 (stereo not given) | 105% (inactive)
c1coc(-c2c3ccc(=[N+]4CCCCC4)cc-3oc3cc(N4CCCCC4)ccc23)c1 | -85.2% (active)
CCOC(=O)C/C(C)=N\NC(=O)c1ccncc1 | 107% (inactive)
Cc1c(C(=O)NC(Cc2ccccc2)C(O)C(=O)NCc2ccc(F)cc2)[nH]c2ccccc2c1=O (stereo not given) | 90.2% (inactive)
CC(=O)OC1CCC2(C)C(=CC3C4CCC(=O)C4(C)CCC32)C1 (stereo not given) | 98.5% (inactive)
O=C(COc1ccc(/C=C2\Oc3ccccc3C2=O)cc1)c1ccc(Cl)cc1 | 104% (inactive)
COc1cccc2c1C(=O)c1c(O)c3c(c(O)c1C2=O)CC(O)(/C(C)=N/NC(=O)CCCCC(=O)N/N=C(\C)C1(O)Cc2c(O)c4c(c(O)c2C(OC2CC(N)C(O)C(C)O2)C1)C(=O)c1c(OC)cccc1C4=O)CC3OC1CC(N)C(O)C(C)O1 (stereo not given) | 2.32% [5 µM] (active)
O=C(O)c1ccc2c(c1Cl)C(=O)c1ccccc1C2=O | 99.1% (inactive)
CCSC1=NC2C(N(CC)C(=O)N2CC)N1/N=C/C=C/c1ccccc1[N+](=O)[O-] (stereo not given) | 12.7% (inactive)
CCCCCCCCCCCCCCCCCCOc1ccc(CC(=O)OCC[N+]2(C)CCCC2)cc1 | 85.8% (inactive)
COC1=C(OC)C(=O)C(OC)=C(OC)C1=O | 105% (inactive)
CC(=O)O[C@]1(C(C)=O)CCC2C3C[C@H](C)C4=CC(=O)CC[C@]4(C)C3CC[C@@]21C (stereo not given in full) | 104% (inactive)
CCc1c2c(nc3ccc(OC(=O)OCc4ccc(B5OC(C)(C)C(C)(C)O5)cc4)cc13)-c1cc3c(c(=O)n1C2)COC(=O)[C@]3(O)CC | -57.2% (active)
N#Cc1c2c(nn(-c3ccccc3)c1=O)C(O)=C([N+](=O)[O-])C(c1ccccc1)C2 (stereo not given) | 57.7% (inactive)
O=Cc1ccc(O)c2ncccc12 | 25.3% (inactive)
